# Laboratory results as given in PubChem BioAssay.
# The source made the active and inactive calls.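 How the source made its calls, unless noted: active means mean z-score across replicates of 1.96 or higher in either the MELAS or the Rieske mutant cell line; inactive means the rest.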
# How the values were obtained:
# [1] = sensitizers of A549 cells to miR-34 induction, primary screen, imaging, A549 dox-inducible miR-34, nuclei and caspase counts (AID 1347080;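 active means compounds whose cell count with miR-34 switched on is under 0.7 times the count with it off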); details: A549 miR-34 inducible, Hoechst nuclei count, 48 h
# [2] = survival rescue of mitochondrial mutant cells in low glucose, primary screen, MELAS cybrids, Rieske KO mouse fibroblasts, CellTiter-Glo (AID 1508586);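 further: z relative to plate mean and SD of compound and empty wells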
# [3] = stronger effect = lower value, cell number ratio, induced over uninduced
# [4] = measured here: relative caspase fold change +Dox/-Dox
# [5] = measured here: total cells with miR-34 induction, stronger effect = lower value
# [6] = measured here: total cells without miR-34 induction
# [7] = MELAS cybrid survival, CellTiter-Glo 48 h, stronger effect = higher value
# [8] = Rieske KO mouse fibroblast survival, CellTiter-Glo 72 h
# Further: test concentration not given here.
SMILES,"fold change [1, 3]","fold change [1, 4]","cell count [1, 5]","cell count [1, 6]","z-score [2, 7]","z-score [2, 8]"
CCC1OC(=O)CC(O)C(C)C(OC2OC(C)C(O)C(N(C)C)C2O)C(CCN2CC(C)CC(C)C2)CC(C)C(=O)C=CC(C)=CC1COC1OC(C)C(O)C(OC)C1OC (configuration not stated),0.924 (inactive),0.808,8240,8920,-0.194 (inactive),-0.165
N#Cc1cc(CN2CCC(Nc3ncnc4sc(Cl)cc34)CC2)ccc1F,0.932 (inactive),0.447,6280,6740,-0.501 (inactive),-0.555
C[C@]12C=CC(=O)C=C1CC[C@H]1[C@@H]3CC(O)[C@@](O)(C(=O)CO)[C@@]3(C)CC(O)[C@]12F (some centres not stated),0.898 (inactive),0.627,5780,6430,0.159 (inactive),-0.119
O=C(O)c1ccc(N2C(=O)C(=Cc3ccc(-c4ccc([N+](=O)[O-])cc4)o3)C=C2c2ccccc2)cc1,0.852 (inactive),1.02,7620,8950,-0.417 (inactive),0.868
COc1ccc(-c2cc(=O)c3c(O)cc(OC4OC(COC5OC(C)C(O)C(O)C5O)C(O)C(O)C4O)cc3o2)cc1O (configuration not stated),0.912 (inactive),0.985,7570,8300,-0.28 (inactive),0.179
CC1CC(=O)NN=C1c1ccc(NN=C(C#N)C#N)cc1 (configuration not stated),0.851 (inactive),1.15,8280,9730,-0.305 (inactive),-0.733
NC(=O)N1CCC(CC(=O)N2CCC(C3c4ncc(Br)cc4CCc4cc(Cl)cc(Br)c43)CC2)CC1 (configuration not stated),1.04 (inactive),0.678,5310,5110,-0.458 (inactive),0.637
CCN1CCN(C(=O)NC(C(=O)NC2C(=O)N3C(C(=O)O)=C(CSc4nnnn4C)CS[C@H]23)c2ccc(O)cc2)C(=O)C1=O (some centres not stated),0.907 (inactive),0.724,7730,8520,0.121 (inactive),0.0185
CC1(C)C=C(CN2CC(=Cc3ccc(F)cc3)C(=O)C(=Cc3ccc(F)cc3)C2)C(C)(C)N1O,0.876 (inactive),0.446,6830,7800,-0.493 (inactive),-2.15
O=C1CC(=O)c2c(Cl)c(Cl)c(Cl)c(Cl)c21,1.01 (inactive),0.472,8430,8350,-0.354 (inactive),-0.295
Cc1cnc(NC(=O)Nc2cc(Br)c(C)cc2OCC2CNCCO2)cn1 (configuration not stated),1.11 (inactive),0.742,1910,1730,0.916 (inactive),-0.0359
C[C@]1(C(=O)Nc2ccc(F)nc2)CCCN1c1nc(Nc2cc(C3CC3)[nH]n2)c2cccn2n1,1.01 (inactive),0.776,2100,2080,-0.348 (inactive),-2.24
O=C(C=Cc1cccc(S(=O)(=O)Nc2ccccc2)c1)NO,0.967 (inactive),0.71,1120,1160,0.973 (inactive),1.18
COC1C(O)CC(=O)OC(C)CC=CC=CC(OC2CCC(N(C)C)C(C)O2)C(C)CC(CC=O)C1OC1OC(C)C(OC2C[C@](C)(O)C(O)C(C)O2)C(N(C)C)C1O (some centres not stated),0.934 (inactive),0.625,8350,8940,-0.212 (inactive),-0.158
O=C(NC1CCN(CCCCC2(C(=O)NCC(F)(F)F)c3ccccc3-c3ccccc32)CC1)c1ccccc1-c1ccc(C(F)(F)F)cc1,1.05 (inactive),0.667,3960,3780,-0.492 (inactive),-0.827
CNC1CN(c2ccc3c(=O)c(C(=O)O)cn(-c4nccs4)c3n2)CC1OC (configuration not stated),1.31 (inactive),0.345,1410,1080,2.91 (active),-1.95

SMILES,"fold change [1, 3]","fold change [1, 4]","cell count [1, 5]","cell count [1, 6]","z-score [2, 7]","z-score [2, 8]"
COc1cc2ncnc(Nc3ccc(F)c(Cl)c3)c2cc1NC(=O)C=CCN1CCCCC1,1.12 (inactive),0.707,3310,2960,-0.496 (inactive),-1.94
C=CCC1C=C(C)CC(C)CC(OC)C2O[C@@](O)(C(=O)C(=O)N3CCCC[C@H]3C(=O)OC(C(C)=CC3CCC(O)C(OC)C3)C(C)C(O)CC1=O)C(C)CC2OC (some centres not stated),0.917 (inactive),0.834,7870,8580,-0.545 (inactive),0.683
OC(CC1c2ccccc2-c2cncn21)C1CCCCC1 (configuration not stated),0.992 (inactive),0.351,8340,8410,-0.436 (inactive),-0.0844
Cc1c(Cc2ccc3ccccc3n2)c2cc(F)ccc2n1CC(=O)O,0.985 (inactive),0.424,6920,7030,0.326 (inactive),-0.0715
CCC(C(C)O)n1ncn(-c2ccc(N3CCN(c4ccc(OCC5CO[C@@](Cn6cncn6)(c6ccc(F)cc6F)C5)cc4)CC3)cc2)c1=O (some centres not stated),1.04 (inactive),0.726,4300,4130,-0.325 (inactive),0.236
Cc1onc(-c2c(Cl)cccc2Cl)c1C(=O)NC1C(=O)N2C1SC(C)(C)C2C(=O)O (configuration not stated),0.869 (inactive),0.56,8500,9780,-0.165 (inactive),-0.146
CC(C)CN(C[C@H](O)[C@@H](Cc1ccccc1)NC(=O)O[C@@H]1CO[C@H]2OCC[C@H]21)S(=O)(=O)c1ccc(N)cc1,0.938 (inactive),0.791,7440,7930,-0.364 (inactive),0.28
O=C(Nc1ncc(SCCN2CCCC2)s1)[C@]1(c2ccc(S(=O)(=O)C3CC3)cc2)CC1C1CCCCC1 (some centres not stated),0.954 (inactive),1.22,5020,5260,-0.306 (inactive),-0.0398
COc1cc2c(cc1-c1c(C)noc1C)ncc1[nH]c(=O)n(C(C)c3ccccn3)c12 (configuration not stated),0.947 (inactive),0.831,7600,8030,0.365 (inactive),-1.83
CCn1cc(NC(=S)Nc2cc(Cl)ccc2OC)c(C(N)=O)n1,0.929 (inactive),0.479,8480,9130,-0.357 (inactive),0.0626
COc1ccnc2[nH]cc(C(=O)C(=O)N3CCN(C(=O)c4ccccc4)CC3C)c12 (configuration not stated),0.955 (inactive),0.698,9920,10400,-0.419 (inactive),0.811
O=C(c1ccc(F)cc1)N1CCCC(c2nc(-c3ccc(F)cc3)no2)C1 (configuration not stated),0.877 (inactive),0.718,8270,9420,-0.287 (inactive),-0.496
COc1c(C)c2c(c(O)c1CC=C(C)CCC(=O)O)C(=O)OC2,1.08 (inactive),0.86,3150,2920,0.238 (inactive),0.269
C#C[C@]1(O)CC[C@H]2[C@@H]3CCC4=CC(=O)CC[C@@H]4[C@@H]3CC[C@@]21C,0.857 (inactive),0.775,7940,9270,-0.24 (inactive),-0.172
CC1CC=CC=CC=CC=CC(O[C@@H]2OC(C)C(O)C(N)C2O)C[C@@H]2O[C@](O)(CC(O)C[C@H]3OC3C=CC(=O)O1)CC(O)C2C(=O)O (some centres not stated),0.876 (inactive),1.14,7260,8280,-0.47 (inactive),-0.427
O=C(Nc1cccc(Cl)c1)c1ccccn1,0.981 (inactive),0.991,7550,7700,0.406 (inactive),-0.326
